# Data published in the supplement of paper PMC4022240.
# ± gives the standard deviation.
# What was measured:
# Assay in all cases: peptide microarray binding signal (635 nm), min-max normalized on array (fraction of array maximum); higher = stronger binding
# Details in all cases: peptide region: H2B 7-19
# [1] = target: T1, HaloTag-ATRX ADD domain (163-292)
# T1 chain: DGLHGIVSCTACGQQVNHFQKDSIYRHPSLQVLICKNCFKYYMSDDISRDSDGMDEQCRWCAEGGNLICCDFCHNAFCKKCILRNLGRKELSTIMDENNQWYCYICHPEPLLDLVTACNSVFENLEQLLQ
# Method: (§1)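 Histone 13-mer peptides were synthesized as cellulose conjugates with a C-terminal 20-atom PEG linker and printed in triplicate on nitrocellulose. The sequence given is the unmodified backbone; PTMs (Kme1/2/3, Kac, Sph/Tph, Rme/Rme2a/Rme2s, Rcit) are listed in the label and the 'peptide modifications' condition. Slides were probed at 4 °C for 1 h with biotin-labelled (HQ)5-HaloTag reader fusions (ATRX-ADD, ING2-PHD) then streptavidin-Alexa647, or with rabbit histone antibodies then anti-rabbit Alexa647. The mean 635 nm signal of the triplicate spots was scaled 0-1 between the lowest and highest values on each array.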
# [2] = target: HaloTag-ING2 PHD (mouse Ing2 200-280)
# Method: as §1
# [3] = target: anti-H3K4me3 antibody ab8580
# Method: as §1
# [4] = target: anti-H3K9me3 antibody ab8898
# Method: as §1
# [5] = peptide modifications: H2BK11ac H2BS14ph H2BK15ac, binder concentration: 1:2,000 dilution
# [6] = peptide modifications: H2BK11ac H2BS14ph H2BK15ac, binder concentration: 1:10,000 dilution
# [7] = peptide modifications: H2BK12ac H2BS14ph H2BK15ac H2BK16ac, binder concentration: 1:2,000 dilution
# [8] = peptide modifications: H2BK12ac H2BS14ph H2BK15ac H2BK16ac, binder concentration: 1:10,000 dilution
# [9] = peptide modifications: H2BK11ac H2BK15ac, binder concentration: 1:2,000 dilution
# [10] = peptide modifications: H2BK11ac H2BK15ac, binder concentration: 1:10,000 dilution
# [11] = peptide modifications: H2BK11ac H2BK15ac H2BK16ac, binder concentration: 1:2,000 dilution
# [12] = peptide modifications: H2BK11ac H2BK15ac H2BK16ac, binder concentration: 1:10,000 dilution
# [13] = peptide modifications: H2BK12ac H2BK15ac H2BK16ac, binder concentration: 1:2,000 dilution
# [14] = peptide modifications: H2BK12ac H2BK15ac H2BK16ac, binder concentration: 1:10,000 dilution
binder,measurement,setting,value
APAPKKGSKKAVT [H2B 7-19 A P A P Kac K G Sph Kac K A V T],peptide microarray binding signal,"[1]; peptide modifications: H2BK11ac H2BS14ph H2BK15ac, binder concentration: 50 nM",0.00176 ± 7.1e-05
same,peptide microarray binding signal,"[1]; peptide modifications: H2BK11ac H2BS14ph H2BK15ac, binder concentration: 500 nM",0.00238 ± 7.9e-05
same,peptide microarray binding signal,"[2]; peptide modifications: H2BK11ac H2BS14ph H2BK15ac, binder concentration: 10 nM",0.00286 ± 8.4e-05
same,peptide microarray binding signal,"[2]; peptide modifications: H2BK11ac H2BS14ph H2BK15ac, binder concentration: 100 nM",0.00149 ± 3.1e-05
same,peptide microarray binding signal,[3]; [5],0.00157 ± 4.2e-05
same,peptide microarray binding signal,[3]; [6],0.000742 ± 1.3e-05
same,peptide microarray binding signal,[4]; [5],0.000393 ± 1e-05
same,peptide microarray binding signal,[4]; [6],0.000692 ± 7.3e-06
APAPKKGSKKAVT [H2B 7-19 A P A P K Kac G Sph Kac Kac A V T],peptide microarray binding signal,"[1]; peptide modifications: H2BK12ac H2BS14ph H2BK15ac H2BK16ac, binder concentration: 50 nM",0.00257 ± 9.2e-05
same,peptide microarray binding signal,"[1]; peptide modifications: H2BK12ac H2BS14ph H2BK15ac H2BK16ac, binder concentration: 500 nM",0.00224 ± 5e-05
same,peptide microarray binding signal,"[2]; peptide modifications: H2BK12ac H2BS14ph H2BK15ac H2BK16ac, binder concentration: 10 nM",0.005013 ± 2.5e-05
same,peptide microarray binding signal,"[2]; peptide modifications: H2BK12ac H2BS14ph H2BK15ac H2BK16ac, binder concentration: 100 nM",0.00213 ± 9.1e-05
same,peptide microarray binding signal,[3]; [7],0.000793 ± 0.00015
same,peptide microarray binding signal,[3]; [8],0.000799 ± 8.3e-06
same,peptide microarray binding signal,[4]; [7],0.000423 ± 8.2e-06
same,peptide microarray binding signal,[4]; [8],0.0011 ± 4e-05
APAPKKGSKKAVT [H2B 7-19 A P A P Kac K G S Kac K A V T],peptide microarray binding signal,"[1]; peptide modifications: H2BK11ac H2BK15ac, binder concentration: 50 nM",0.00295 ± 3.3e-05
same,peptide microarray binding signal,"[1]; peptide modifications: H2BK11ac H2BK15ac, binder concentration: 500 nM",0.00457 ± 5.4e-05
same,peptide microarray binding signal,"[2]; peptide modifications: H2BK11ac H2BK15ac, binder concentration: 10 nM",0.00686 ± 0.00014
same,peptide microarray binding signal,"[2]; peptide modifications: H2BK11ac H2BK15ac, binder concentration: 100 nM",0.0056 ± 0.00049
same,peptide microarray binding signal,[3]; [9],0.00319 ± 0.0012
same,peptide microarray binding signal,[3]; [10],0.000913 ± 2.8e-05
same,peptide microarray binding signal,[4]; [9],0.00104 ± 1.4e-05
same,peptide microarray binding signal,[4]; [10],0.0015 ± 4.4e-05
APAPKKGSKKAVT [H2B 7-19 A P A P Kac K G S Kac Kac A V T],peptide microarray binding signal,"[1]; peptide modifications: H2BK11ac H2BK15ac H2BK16ac, binder concentration: 50 nM",0.005642 ± 4e-05
same,peptide microarray binding signal,"[1]; peptide modifications: H2BK11ac H2BK15ac H2BK16ac, binder concentration: 500 nM",0.0203 ± 0.002
same,peptide microarray binding signal,"[2]; peptide modifications: H2BK11ac H2BK15ac H2BK16ac, binder concentration: 10 nM",0.00776 ± 0.00056
same,peptide microarray binding signal,"[2]; peptide modifications: H2BK11ac H2BK15ac H2BK16ac, binder concentration: 100 nM",0.0162 ± 0.0017
same,peptide microarray binding signal,[3]; [11],0.0139 ± 0.0047
same,peptide microarray binding signal,[3]; [12],0.00245 ± 0.0001
same,peptide microarray binding signal,[4]; [11],0.00378 ± 0.00028
same,peptide microarray binding signal,[4]; [12],0.00254 ± 0.0001
APAPKKGSKKAVT [H2B 7-19 A P A P K Kac G S Kac Kac A V T],peptide microarray binding signal,"[1]; peptide modifications: H2BK12ac H2BK15ac H2BK16ac, binder concentration: 50 nM",0.00505 ± 0.00068
same,peptide microarray binding signal,"[1]; peptide modifications: H2BK12ac H2BK15ac H2BK16ac, binder concentration: 500 nM",0.00719 ± 0.0027
same,peptide microarray binding signal,"[2]; peptide modifications: H2BK12ac H2BK15ac H2BK16ac, binder concentration: 10 nM",0.00621 ± 0.0005
same,peptide microarray binding signal,"[2]; peptide modifications: H2BK12ac H2BK15ac H2BK16ac, binder concentration: 100 nM",0.00631 ± 0.00038
same,peptide microarray binding signal,[3]; [13],0.00068 ± 9e-05
same,peptide microarray binding signal,[3]; [14],0.001541 ± 1.5e-05
same,peptide microarray binding signal,[4]; [13],0.00104 ± 4.9e-05
same,peptide microarray binding signal,[4]; [14],0.00133 ± 4e-05
